Results published in the supplement of paper PMC7184167.
Where a name gives a salt, the structure may show the parent alone.

System: replication-induced senescent mouse newborn dermal fibroblasts (NBF)
Assay: relative cell viability of senescent cells (fraction); higher = less killing of senescent cells
Conditions: 1 µM; 3 days
Description: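 Replication-induced senescent newborn mouse skin fibroblasts (NBFs) in 24-well plates were treated with a Selleck FDA-approved drug library at 1 µM for 3 days.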

| SMILES | relative cell viability |
| --- | --- |
| CN1[C@@H]2C[C@@H](OC(=O)[C@H](CO)c3ccccc3)C[C@H]1[C@@H]1O[C@@H]12 [Scopolamine HBr] | 1.03 |
| CCC1(c2ccc(N)cc2)CCC(=O)NC1=O (stereo not drawn) [Aminoglutethimide] | 0.889 |
| COc1cc2c(cc1OC)C1CC(=O)C(CC(C)C)CN1CC2 (stereo not drawn) [Tetrabenazine (Xenazine)] | 1.04 |
| C[C@]12CC[C@H]3[C@@H](CC[C@@]45O[C@@H]4C(O)=C(C#N)C[C@]35C)[C@@H]1CC[C@@H]2O [Trilostane] | 0.778 |
| C[C@]12Cc3c[nH]nc3C[C@@H]1CC[C@@H]1[C@@H]2CC[C@@]2(C)[C@H]1CC[C@]2(C)O [Stanozolol] | 0.136 |
| COc1ccc(C(CN(C)C)C2(O)CCCCC2)cc1 (stereo not drawn) [Venlafaxine HCl] | 1.03 |
| CN(C)[C@@H]1C(=O)C(C(N)=O)=C(O)[C@@]2(O)C(=O)C3=C(O)c4c(O)cccc4[C@@](C)(O)[C@H]3[C@H](O)[C@@H]12 [Oxytetracycline (Terramycin)] | 1.01 |
| C=C1C[C@@H]2[C@H](CC[C@]3(C)C(=O)CC[C@@H]23)[C@@]2(C)C=CC(=O)C=C12 [Exemestane] | 1.08 |
| Cn1cc(C2=C(c3cn(C4CCN(Cc5ccccn5)CC4)c4ccccc34)C(=O)NC2=O)c2ccccc21 | 0.523 |
| CN(C)C(=O)Oc1ccc[n+](C)c1 [Pyridostigmine Bromide] | 1.19 |
| CN1c2ccccc2C(NCCCCCCC(=O)O)c2ccc(Cl)cc2S1(=O)=O (stereo not drawn) [Tianeptine sodium] | 0.946 |
| Cn1c(CCCC(=O)O)nc2cc(N(CCCl)CCCl)ccc21 [Bendamustine HCl] | 0.999 |
| CC(O)(CS(=O)(=O)c1ccc(F)cc1)C(=O)Nc1ccc(C#N)c(C(F)(F)F)c1 (stereo not drawn) [Bicalutamide] | 0.913 |
